Measured values from ChEMBL document CHEMBL4513216, “Probing the Open Global Health Chemical Diversity Library for Multistage-Active Starting Points for Next-Generation Antimalarials” (ACS Infect Dis, 2020).
Among all 69,000 compounds or so, about 8,600 (12%) showed an effect of 50% or more. This excerpt belongs to a sample that is enriched for strong results.

The molecules below were run on Plasmodium berghei (assay: Screen against P. berghei liver stage (PbLuc), transformed with Luciferase, at 10uM). Conditions: tested at 10 uM.
Format: functional, HepG2

Structure (SMILES) | INHIBITION [%]
CC1(NC(=O)Cc2csc(NC(=O)c3ccccc3)n2)CCS(=O)(=O)C1 (centres undefined) | -14.2
N#CCCCOc1cccnc1NC(=O)Cc1ccccc1F | 65.2
CCc1noc(C2CCCCN2C(=O)c2cc(C)n(C)n2)n1 (centres undefined) | 52.4
NC(=O)c1cccc(-c2cnc(C3CCCNC3)cn2)c1 (centres undefined) | 34.3
Cc1cc(C(N)=O)nc(C2(C)CCCN2Cc2cnn(C)c2)n1 (centres undefined) | 18.3
CCNC(=O)CCN1CCCC1c1cccc2c1OCCO2 (centres undefined) | -2.23
CC(C)(C)C(CCO)NC(=O)Nc1ccncc1 (centres undefined) | 60.2
O=C(NCC1(O)CCC1)c1c(O)cc(Cl)cc1Cl | 31
CCn1cc(CN(C)Cc2cnn(-c3ccc(F)cc3)c2)cn1 | 17
O=C(N[C@@H]1C[C@@H]2CC[C@H]1C2)C1(Oc2ccc(Cl)cc2)CCNCC1 | 9.72
c1cnc(N2CCOCC3(CCCN(c4nncs4)C3)C2)cn1 (centres undefined) | 72
COC(=O)CN(C(=O)c1ccc(-n2ccnc2)cc1)C1CCCC1 | 0.566
Cn1cccc1C(=O)N1CCC2(CC1)CC(N1CCOCC1)C2 | -23.3
Cc1cc(C(=O)N2CC[C@](C)(O)[C@H](C)C2)c(C)n1C | -12.2
O=C(O)c1ccc2[nH]cc(CN3CCOCC3)c2c1 | -9.76
O=C(Cn1cccn1)NCC1(c2ccccc2)CC1 | -8.3
CNc1cccc(C2CCCN(C(C)=O)C2)n1 (centres undefined) | -1.58
NC(=O)CN1CCC(c2cccc(Oc3ccccc3)n2)CC1 | -11.4
O=C(Nc1cccnc1)C1=Cc2ccccc2OC1 | -25
O=C(CSC1=NS(=O)(=O)c2cc(Cl)ccc2N1)c1ccccc1 | 11.8
c1csc(CCNc2nc(-c3ccncc3)nc3c2CCNCC3)c1 | 31.6
N[C@@H](Cc1ccccc1)c1nnc(S(=O)(=O)Cc2ccccc2)o1 | 53.8
CN(C)C(=O)N1CCC2(CC(=O)N(c3cccc(C#N)c3)C2)C1 (centres undefined) | 7.65
Cn1c(SCC(O)COCc2ccccc2Cl)nnc1C1CC1 (centres undefined) | 36.6
Cc1ccc(CN2CC[C@H]3OCC[C@@H](C(=O)NC4CC4)[C@@H]3C2)o1 | 23.9
COCc1nc2ncc3c(=O)n(-c4ccc(OC)cc4)ccc3n2n1 | 15
Cn1cc(CCNC(=O)NCc2nnc3n2CCC3)cn1 | 59.7
CC(=O)N1CCC(N2CCC(c3nc(C)cc(C)n3)C2)CC1 (centres undefined) | 24.8
Cc1ccc(-c2noc(CN3CCc4nn(C)c(=O)cc4C3)n2)cc1 | -11.4
